In PubChem BioAssay AID1878 (Sanford-Burnham Center for Chemical Genomics, 2009) one finds inhibition data, which are given here for 94 molecules.

The campaign covered roughly 1,000 compounds. About 200 (20%) were called active. Cut-off read from the data, not from the text of the source: active = inhibition above about 55%; inactive = the rest. Not all results are given here. Results with a measured potency or affinity are listed apart.

The assay deals with Dual specificity protein phosphatase 3 (Homo sapiens) (UniProt P51452). The experiment in a line: VHR1 phosphatase inhibitors, biochemical (AID 1878). Particulars: recombinant VHR phosphatase, fluorogenic substrate; at 13.3 µM; stronger effect = higher value.
Sequence of Dual specificity protein phosphatase 3 (Homo sapiens) (P51452 whole entry, looked up): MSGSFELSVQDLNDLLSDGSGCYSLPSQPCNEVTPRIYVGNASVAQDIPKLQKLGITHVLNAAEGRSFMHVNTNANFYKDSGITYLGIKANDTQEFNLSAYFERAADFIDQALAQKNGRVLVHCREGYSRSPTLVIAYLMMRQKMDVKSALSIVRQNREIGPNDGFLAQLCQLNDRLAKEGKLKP
For `O=C(Nc1ccccc1F)N1CCc2ccccc2C1`, the inhibition was -0.6% (inactive). As for `O=C(N/N=C/c1ccc([N+](=O)[O-])o1)c1cc2c(ccc3ccccc32)o1`, the figure is 98.8% (active). Regarding `COc1ccc(Br)cc1S(=O)(=O)N1CCCc2ccccc21`, the inhibition is -6.5% (inactive). The same measure for `CC#CC#Cc1cccc(=O)o1`: 42.9% (inactive); for `S=c1nc(NCc2cccc(Cl)c2)c2ccccc2[nH]1`: 6.3% (inactive); for `CCc1ccc(-c2cc(C(=O)NN3CCOCC3)c3ccccc3n2)s1`: -11.9% (inactive). As for `O=C(CN1C(=O)S/C(=C\c2ccc(-c3cc(C(=O)O)ccc3Cl)o2)C1=O)Nc1ccc2c(c1)OCO2`, the figure is 91.9% (active); as for `CC1CCCCN1C(=O)CCC(=O)Nc1nnc(C2CCCCC2)s1` (centres undefined), -7.6% (inactive); as for `O=C(Nc1ccc(C(=O)N2CCN(c3ccc(F)cc3)CC2)cc1)C1=CSCCO1`, 4.8% (inactive).

With `O=C(O)C1Nc2c(O)cc(Cl)c([N+](=O)[O-])c2C2C=CCC12` (centres undefined), the inhibition was 92.7% (active). As for `CCn1cc(CCC(=O)NCCN2CCOCC2)c2ccccc21`, the figure is -13.7% (inactive); as for `CN(C)CCN(Cc1ccccc1)C(=O)C1CCN(c2ncnc3c2nc2n3CCCCC2)CC1`, -3.7% (inactive). Turning to `O=C(COC(=O)CNC(=O)c1ccc(Cl)cc1Cl)Nc1ccc(N2CCOCC2)cc1`, the inhibition is 1.8% (inactive). As for `Cn1cc(CN2CCCCC2C(=O)Nc2ccc(-n3cccn3)cc2)cn1` (centres undefined), the figure is 10.3% (inactive). As for `O=C(O)CCC(=O)N1N=C(c2ccccc2)CC1c1ccc(Br)cc1` (centres undefined), the figure is -7.5% (inactive); as for `COc1ccc(Br)cc1/C=N/n1nnnc1N`, 5.9% (inactive).

Turning to `Cn1c2ccccc2c(=O)c2ccc(C#Cc3ccccn3)cc21`, the inhibition was 75.5% (active). As for `O=C(O)CCCNc1cc(N2CCC3(CC2)OCCO3)c2noc3c2c1C(=O)c1ccccc1-3`, the figure is 12.8% (inactive); as for `CN(C)c1nc(N(C)C)nc(N(C#N)Cc2ccc(Cl)cc2)n1`, 2% (inactive).

Consider `CCOC(=O)C1(CCc2ccccc2)CCN(CC(O)CO)CC1` (centres undefined), for which the inhibition is -10.8% (inactive). For the molecule `COc1ccc(CCNC(=O)CCNC(=O)N2CC(=O)Nc3ccccc32)cc1OC`, the inhibition is -7.1% (inactive). As for `COc1ccc(C2CC(=O)C(C=NCCO)=C(O)C2)cc1` (centres undefined), the figure is -0.8% (inactive); as for `COc1cccc(-c2nc(CS(=O)(=O)CC(=O)NCCCN3CC(C)CC(C)C3)c(C)o2)c1` (centres undefined), -0.7% (inactive). As for `Cc1ccc(OCCCCN2CCCCC2)c(C)c1`, the figure is 5.4% (inactive); as for `CC(=O)c1cccc(OCc2cc(C(=O)N3CC4C[C@@H]5CC3C[C@H](C4)C5)no2)c1`, 21.3% (inactive); as for `O=C(CCN1C(=O)/C(=C\C=C\c2ccccc2)SC1=S)Nc1ccc(C(=O)O)cc1`, 98.7% (active).

Regarding `CC1CCCN(CCCNC(=O)c2ccc3c(c2)N(Cc2ccccc2F)C(=O)c2ccccc2S3(=O)=O)C1` (centres undefined), the inhibition is -12.5% (inactive). As for `Oc1ccc(NCc2ccc(OCc3ccccc3)cc2)cc1`, the figure is -5.6% (inactive). The same measure for `O=C(Cn1c2ccccc2c(=O)c2ccccc21)N/N=C/c1cc([N+](=O)[O-])ccc1N1CCCCCC1`: 99.4% (active); for `COc1cccc(CNc2cc(C)ccn2)c1O`: -6.7% (inactive). The same measure for `O=C1CCCN1CCCNC(=S)Nc1ccc(F)cc1`: 48.6% (inactive). As for `Cc1cc(C)c(S(=O)(=O)c2cccc(Br)c2C)c(=O)[nH]1`, the inhibition is 9.5% (inactive). As for `CCOCCCNC(=O)c1cn(C)c2ccc(S(=O)(=O)N3CCCCC3)cc2c1=O`, the figure is 12.7% (inactive); as for `CC(C)c1ccc(N2C(=NC(=O)C3CCCO3)SC3CS(=O)(=O)CC32)cc1` (centres undefined), 11.9% (inactive).

On to `CCCC(NC(=O)Cc1c(C)c2cc3c(C)c(C)oc3c(C)c2oc1=O)C(=O)N[C@@H](Cc1ccccc1)C(=O)O` (some centres undefined), for which the inhibition was 68.8% (active). The same measure for `Cc1ccc2oc(C(=O)N3CCN(C)C[C@@H]3C(C)C)c(C)c2c1`: -13.8% (inactive); for `COc1cc(/C=C2/C(=O)NN(c3ccc(Cl)cc3)C2=O)cc(OC)c1O`: 17.9% (inactive); for `O=C(c1ccc(NC2=NC3CS(=O)(=O)CC3S2)cc1)N(CCO)Cc1ccccc1` (centres undefined): 0.9% (inactive).

Turning to `O=C(Nc1cccc(F)c1)c1ccc2ncsc2c1`, the inhibition is -14.9% (inactive).

For the molecule `Cn1c(/C=C/c2ccc(Cl)cc2Cl)c([N+](=O)[O-])c(=O)n(C)c1=O`, the inhibition is 20.2% (inactive). As for `Nc1nn2c(-c3ccccc3)cc(=O)[nH]c2c1N=Nc1ccc(Br)cc1`, the figure is 81.7% (active); as for `COc1cccc(-c2coc3cc4oc(=O)c(CCC(=O)O)c(C)c4cc23)c1`, -0.1% (inactive). For `COc1ccc(OC)c(NC(=O)CCN2CCN(c3ccccc3OC)CC2)c1`, the inhibition is 6.9% (inactive).

With `O=C(Cn1c2ccccc2c2nc3n(c(=O)c21)CCS3)N1CCCC1`, the inhibition was -3.8% (inactive). As for `COc1ccccc1N1CCN(C2CCCN(Cc3cc(F)cc(F)c3)C2)CC1` (centres undefined), the figure is -2.1% (inactive); as for `COC(=O)C1(CO)NC(c2ccc(C)cc2)C2C(=O)N(c3ccccc3)C(=O)C21` (centres undefined), -3.3% (inactive). For `Cc1csc(NC(=O)CCCC(=O)O)c1-c1nc2ccccc2s1`, the inhibition is 98.8% (active). As to `CCOc1c(Br)cc(C(=O)N2CCCN(C)CC2)cc1OC`, the inhibition is 2.9% (inactive). As for `Cc1c(Cl)cccc1NC(=O)c1cccc(OC(F)F)c1`, the figure is 29.2% (inactive); as for `CCOc1ccc(CCNC(=O)CS(=O)Cc2nc(-c3ccc(OC)c(OC)c3)oc2C)cc1OCC` (centres undefined), 8.4% (inactive); as for `CCc1nn(CC(=O)NCc2ccccc2Cl)c(=O)c2cccn12`, 17.5% (inactive).

Take `CCc1ccccc1NC(=O)C1CCCN1S(=O)(=O)c1ccc(-c2ccc(=O)[nH]n2)s1` (centres undefined): the inhibition was -1.8% (inactive).

For the molecule `COc1ccc(CN(C)Cc2c(O)ccc3ccccc23)cc1`, the inhibition was -9% (inactive). Turning to `O=C1NN(c2ccccc2)C(=O)/C1=C\c1ccccc1`, the inhibition is 5.2% (inactive). The same measure for `Cc1cc2c(cc3c(=O)n(CC(=O)NCCCN4CC(C)CC(C)C4)ncn32)s1` (centres undefined): -3.8% (inactive). The same measure for `CCCn1c(C(O)c2ccc(OC)c(OC)c2)nc2ccccc21` (centres undefined): 7% (inactive); for `O=C(CCC1CCN(Cc2ccc(Cl)cc2)CC1)NC1CC1`: -8.1% (inactive); for `Cc1cc2nc3s/c(=C/c4ccc(-c5ccccc5C(=O)O)o4)c(=O)n3c2cc1C`: 74.7% (active). As for `O=C(NCCN1CCOCC1)C(=O)NCC1OCCCN1S(=O)(=O)c1ccc(F)cc1` (centres undefined), the figure is -15.9% (inactive); as for `C[n+]1cccc(C(=O)Nc2ccccc2)c1`, 13.8% (inactive); as for `COc1ccc(-c2csc3ncn(Cc4ccccc4)c(=O)c23)cc1`, -2.5% (inactive).

In the case of `COc1ccc(C)c(NC(=O)NCCc2cnc[nH]2)c1`, the inhibition is 7.6% (inactive). As for `O=C1CN(C(=O)c2ccccc2)C(c2ccccc2)c2cc(F)ccc2N1` (centres undefined), the figure is -4.4% (inactive).

`COC(=O)c1cc(S(=O)(=O)NCCN2CCN(c3ccccc3F)CC2)c[nH]1`: the inhibition is 17.5% (inactive).

On to `CCc1cc(=O)oc2c(C)c(OCC(=O)NCCCN3CCOCC3)ccc12`, for which the inhibition was 3.5% (inactive). The same measure for `Cn1c(=O)[nH]c(=O)c2c1[nH]c(=S)n2CCCc1ccccc1`: 2.5% (inactive); for `O=C(NCc1ccccc1Cl)C1CCC(CNc2nc(=S)[nH]c3ccccc23)CC1` (centres undefined): -7% (inactive); for `O=C(CSc1ccc([N+](=O)[O-])cn1)Nc1ccc2c(c1)OCO2`: -8.7% (inactive).

Take `CC1CCC(NCCNC(=O)c2ccco2)CC1` (centres undefined): the inhibition was -9.5% (inactive). Regarding `O=C(CSc1ccc2ccccc2n1)Nc1nsc(-c2ccc(Cl)cc2)n1`, the inhibition is 80% (active). The same measure for `Cc1ccc(CC(=O)NC2CCN(C)CC2)cc1`: 21.9% (inactive). The same measure for `COc1cccc(C2NC(=O)CCC2[N+](=O)[O-])c1OC` (centres undefined): 3.9% (inactive). In the case of `OC(COC(c1ccc(F)cc1)c1ccc(F)cc1)CN1CCCC(C(F)(F)F)C1` (centres undefined), the inhibition is -7.4% (inactive). Regarding `Cn1c(SCC(=O)Nc2ccc(N3CCOCC3)cc2)nnc1-c1ccco1`, the inhibition was 1% (inactive). As for `O=C(CSc1nc2ncccc2[nH]1)NCc1ccco1`, the figure is 17.8% (inactive). Regarding `CC1CCN(S(=O)(=O)c2ccc3c(c2)N(CC(=O)NCCCN2C(C)CCCC2C)C(=O)CO3)CC1` (centres undefined), the inhibition is -11.5% (inactive). As for `Cc1oc(-c2ccc(Cl)cc2)nc1CS(=O)CC(=O)NCCN1CCCCCC1` (centres undefined), the figure is -27.9% (inactive); as for `COc1cc(NC(=O)CN2CCN(c3ccccn3)CC2)cc(OC)c1OC`, 6% (inactive); as for `N#C/C(=C\c1ccc(-c2ccc(C(=O)O)cc2)o1)C(=O)Nc1ccc(F)cc1`, 82.2% (active). The same measure for `O=C(CCC(=O)c1ccc(Cl)cc1)NCc1ccccc1`: 3.5% (inactive); for `COC(=O)c1cccc(CSC(=S)N2CCCC2)c1`: -7.9% (inactive). The same measure for `CC(C)c1cc(N=NC(N)=O)cc(C(C)C)c1O`: 0.5% (inactive); for `CN(C(=O)CSc1cn(CC(=O)N2CCOCC2)c2ccccc12)c1ccccc1`: -6.1% (inactive).

Take `O=C(COc1ccccc1Cl)N1CCCCCCC1`: the inhibition is -0.6% (inactive).

`O=C(NCc1ccc(F)cc1)C(=O)c1cn(CC(=O)N2CCCC2)c2ccccc12`: the inhibition is -3% (inactive).

As for `S=C(c1ccc(OCc2ccccc2)cc1)N1CCCC1`, the inhibition is 7.3% (inactive). As for `CN1C(=O)CN=C(c2ccc(Cl)cc2)c2cc(Cl)ccc21`, the figure is 16% (inactive). Regarding `CC(=O)Nc1cccc(C(=O)NC(C)c2ccc(-n3ccnc3)cc2)c1` (centres undefined), the inhibition was 1.8% (inactive). The same measure for `CN(C)CCCNC(=S)N(CCCN(C)C)Cc1cc2cc3c(cc2[nH]c1=O)OCO3`: -11.5% (inactive). The same measure for `O=C(N/N=C/c1cccnc1)c1cccc(NC(=O)c2ccc(Cl)cc2)c1`: 92.9% (active); for `CC(C)(C)c1ccc(O)c(N=Cc2c(O)ccc3ccccc23)c1`: -0.4% (inactive); for `COc1cccc(-c2nc(CS(=O)(=O)CC(=O)N3CCCCC3)c(C)o2)c1`: -1% (inactive).

On to `CC(=O)N/C(=N\c1nc(C)cc(C)n1)Nc1ccc(Cl)cc1Cl`, for which the inhibition was -6.7% (inactive). Take `O=C(O)c1ccc(Nc2nc(-c3ccc([N+](=O)[O-])cc3)nc3ccccc23)cc1`: the inhibition is 97.6% (active).

As usually defined, the inhibition is the drop in the measured response relative to a control, in per cent.
